Source: PubChem
Many of the other results were omitted from the sample, so hits are more common in it than they were.
DUX4 txn inh: DUX4-mediated transcription inhibition; 293T-iDUX4 ZSCAN4-Gaussia luciferase reporter, 24 h; stronger effect = lower value; activity change, negative = inhibition, % (test concentration not listed); 37,000 tested, 0.8% active;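 active = mean inhibition of at least 10% in the main channel, exceeding the control channel by a set limit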;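 note: 0% = median of neutral control wells and -100% = median of positive control wells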
Active calls of the source: *; ! = a repeat was not active.

SMILES | DUX4 txn inh
O=C(C[C@@H]1CC[C@@H](NC(=O)CC2CC2)[C@@H](CO)O1)NCc1ccc(-c2ccccc2)cc1 | 9
COc1cc(CN2C[C@@H]3N[C@H](C2)C3c2ccc(-c3cncnc3)cc2)cc(OC)c1 (stereo partly drawn) | 2
COc1ccc2c3c([nH]c2c1)[C@@H](CO)N(Cc1ccc(F)cc1)CC31CN(C)C1 | -5
C[C@H]1CC=CC[C@H](c2ccc3c(c2)OCO3)NC(=O)[C@@H](Cc2ccccc2)N(C)C(=O)c2ccccc2O1 (mixture of isomers) | -1
COc1ccc(C#Cc2ccc([C@@H]3[C@H](CO)N4CCCCN(C)C[C@@H]34)cc2)cc1 | -24*
O=C(C[C@H]1CC[C@@H]2NC[C@H](O)COC[C@H]2O1)Nc1nccs1 | 14
CCS(=O)(=O)N1CCCCN2[C@H](C1)[C@@H](c1ccc(-c3ccccc3C)cc1)[C@@H]2CO | 9
Cc1ccccc1-c1ccc([C@@H]2[C@@H](CO)N3CCCCN(S(C)(=O)=O)C[C@H]23)cc1 | 3
COc1ccccc1C#Cc1ccc([C@H]2[C@H]3CN(S(C)(=O)=O)CCCCN3[C@H]2CO)cc1 | 23
COc1ccc2c3c([nH]c2c1)[C@H](CO)N(Cc1cccc(Cl)c1)CC31CCN(C(C)=O)CC1 | -67*
COc1ccc2c3c([nH]c2c1)[C@H](CO)N(CC1CC1)CC31CN(C(=O)c2ccccc2)C1 | -24*
CCCNC(=O)C[C@@H]1CC[C@@H]2[C@H](COC[C@H](O)CN2C(=O)Nc2c(C)noc2C)O1 | 12
Cc1ccccc1S(=O)(=O)N1CCCCN2[C@@H](CO)[C@@H](c3ccc(-c4cccnc4)cc3)[C@@H]2C1 | 0
N#Cc1ccc(-c2ccc(C3[C@H]4CNC[C@@H]3N4C(=O)Nc3ccccc3F)cc2)cc1 (stereo partly drawn) | -3
C/C=C/c1ccc([C@H]2[C@@H](CO)N3CCCCN(S(=O)(=O)c4cccc(C)c4)C[C@@H]23)cc1 | -44*
CCCNC(=O)N1CC2(CN(C(=O)C3CCC3)C2)c2c([nH]c3cc(OC)ccc23)[C@@H]1CO | 4
Cc1ccccc1S(=O)(=O)N1C[C@@H](O)COC[C@H]2O[C@H](CC(=O)O)CC[C@@H]21 | 12
COc1ccc(NC(=O)N(C)C[C@H]2OCc3ccccc3-c3ccccc3C(=O)N([C@@H](C)CO)C[C@H]2C)c(OC)c1 | 4
OC[C@@H]1[C@@H](c2ccc(C#Cc3ccccc3)cc2)[C@H]2CN(Cc3cncnc3)CCCCN12 | -4
CO[C@@H](C(=O)N(C)C[C@H]1OCc2ccccc2-c2c(n(C)c3ccccc23)C(=O)N([C@H](C)CO)C[C@@H]1C)c1ccccc1 | -2
N#Cc1ccc(-c2ccc3c(c2)[C@@H]2[C@@H](CCN2C(=O)Cc2ccccc2)[C@H](CO)N3)cc1 | -5
CC[C@H]1C/C=C\C[C@H](C(C)C)NC(=O)CCC(=O)N1 | -5
C[C@@H]1CN([C@H](C)CO)C(=O)c2c(c3ccccc3n2C)-c2ccccc2CO[C@H]1CN(C)Cc1cccc(F)c1 | -35*
Cc1ccccc1-c1ccc([C@@H]2[C@@H](CO)N3CCCCN(C(=O)NC4CCCC4)C[C@H]23)cc1 | -9
CCN1[C@@H]2c3ccc(-c4ccc(OC)cc4)c(=O)n3C[C@@H]2[C@@H](CO)[C@@H]1C(=O)N(C)C | 3
SMILES | DUX4 txn inh
N#Cc1ccc(-c2ccc([C@H]3[C@H](CO)N4CCCCN(C(=O)Nc5ccc(F)cc5)C[C@@H]34)cc2)cc1 | 10
COc1ccc(-c2ccc3n(c2=O)C[C@H]2[C@H](CO)[C@@H](C(=O)N(C)C)N(CC4CC4)[C@@H]32)cc1 | -3
CCCC(=O)N1CCC2(CC1)CN(Cc1ccc(Cl)cc1)[C@@H](CO)c1[nH]c3cc(OC)ccc3c12 | -50*
N#C[C@@H]1[C@@H](c2ccccc2)[C@@H](CO)N1C(=O)c1ccccc1F | -3
O=C1N[C@H](Cc2ccccc2)COCc2cn(nn2)CC[C@@H]1Cc1ccc(Cl)cc1 | 4
Fc1cccc(CN2[C@@H]3CNC[C@H]2C3c2ccc(-c3ccccc3)cc2)c1 (stereo partly drawn) | 16
COc1ccc2c3c(n(C)c2c1)[C@@H](CO)N(CC1CC1)CC31CCN(C(=O)c2ccccc2)CC1 | -32*
COCC#Cc1ccc([C@@H]2[C@H](CO)N3CCCCN(Cc4ccncc4)C[C@@H]23)cc1 | 17
Cn1cnc(S(=O)(=O)N2CCCCN3[C@H](C2)[C@H](c2ccc(-c4cccc(F)c4)cc2)[C@@H]3CO)c1 | 9
Cc1cccc(-c2ccc(C3[C@@H]4CN(Cc5cccnc5)C[C@H]3N4)cc2)c1 (stereo partly drawn) | 20
CCCNC(=O)N1CCC2(CC1)CN(C(C)=O)[C@@H](CO)c1[nH]c3cc(OC)ccc3c12 | 23
Cc1ccccc1S(=O)(=O)N1CCCCN2[C@H](CO)[C@@H](c3ccc(-c4cccc(F)c4)cc3)[C@H]2C1 | -39*
CCCNC(=O)[C@H]1[C@H](CO)[C@H]2Cn3c(cccc3=O)[C@H]2N1C(=O)C1CC1 | 3
CN1C(=O)c2cc(NC(=O)c3cccs3)ccc2OC[C@@H]2O[C@@H](CC(=O)NCCN3CCCCC3)CC[C@@H]21 | -1
CC(=O)N1[C@@H]2Cn3c(ccc(-c4ccccc4)c3=O)[C@H]1[C@@H](C(=O)N1CCCCC1)[C@@H]2CO | 3
O=S(=O)(c1cccc(F)c1)N1CC[C@H]2[C@H](CO)Nc3ccc(C#Cc4cccc(F)c4)cc3[C@H]21 | -4
C[C@H](CO)N1C[C@H](C)[C@@H](CN(C)C(=O)c2cc(Cl)cc(Cl)c2)OCc2ccccc2-c2c(n(C)c3ccccc23)C1=O | 13
COc1ccc(C#Cc2ccc([C@@H]3[C@@H](CO)N4CCCCN(Cc5ccccc5F)C[C@H]34)cc2)cc1 | -19*
COc1cccc(-c2ccc3n(c2=O)C[C@H]2[C@H](CO)[C@@H](C(=O)NC4CCC4)[C@@H]3N2C)c1 | -1
C[C@@H]1CCCCO[C@H](CN(C)C(=O)NC2CCCCC2)[C@H](C)CN([C@H](C)CO)C(=O)c2cc(NC(=O)Cc3ccccc3)ccc2O1 | -4
CN(C)C(=O)c1cccc(-c2ccc(C3[C@@H]4CN(C(=O)Nc5ccccc5F)C[C@H]3N4)cc2)c1 (stereo partly drawn) | 3
O=S(=O)(c1ccccc1F)N1[C@@H]2CNC[C@H]1C2c1ccc(-c2cccc(F)c2)cc1 (stereo partly drawn) | 3
Cc1ccc(-c2ccc3c(c2)O[C@H](CN(C)Cc2ccccn2)[C@H](C)CN([C@@H](C)CO)S3(=O)=O)cc1 | -3
COc1cccc(S(=O)(=O)N2CCCCN3[C@H](C2)[C@H](c2ccc(-c4cccnc4)cc2)[C@@H]3CO)c1 | -35*
Cc1cccc(S(=O)(=O)N2CCCCN3[C@@H](CO)[C@H](c4ccc(C#C[C@@H](C)O)cc4)[C@@H]3C2)c1 | -26*
SMILES | DUX4 txn inh
COc1ccc2c3c(n(C)c2c1)[C@@H](CO)N(C(=O)c1ccccc1)CC31CCN(CC2CC2)CC1 | -2
COc1ccc(NC(=O)Nc2cccc3c2O[C@@H](CN(C)S(=O)(=O)c2cccs2)[C@@H](C)CN([C@@H](C)CO)C3=O)cc1 | 3
CCCNC(=O)[C@H]1[C@H](CO)[C@H]2Cn3c(ccc(-c4ccc(OC)cc4)c3=O)[C@@H]1N2CC | 10
CC=Cc1ccc2n(c1=O)C[C@H]1[C@H](CO)[C@@H](C(=O)NCc3ccccc3)N(C)[C@@H]21 (mixture of isomers) | -3
O=C(Cc1ccccc1)N1CC[C@@H]2[C@@H](CO)Nc3ccc(-c4cccc(F)c4)cc3[C@@H]21 | 7
O=C(Cc1ccccc1)N1CC[C@@H]2[C@H](CO)Nc3ccc(Br)cc3[C@@H]21 | 5
C[C@H]1CN([C@@H](C)CO)C(=O)c2cc(NC(=O)c3ccncc3)ccc2O[C@@H]1CN(C)S(=O)(=O)c1ccc(Cl)cc1 | -2
